In general, AC50 refers to the midpoint of the concentration-response curve, whichever way the signal moves.

Data on 4 compounds can be found in PubChem BioAssay (EPA / NIEHS).

Read-out in assay [1]: Interleukin-8 (IL8), CXCL8 (gene 3576)
Briefly: BSK_KF3CT_IL8: BioMAP Diversity Plus: KF3CT Assay for Interleukin-8 (IL8) Biomarker Activity (AID 2284254). The settings on record: primary human keratinocytes with fibroblasts. Summed up: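 IL-8 read-out: ELISA, 24 h post-dose, human skin primary co-culture (keratinocytes + foreskin fibroblasts). DMSO = baseline; positive-direction fit.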

Read-out in assay [2]: Macrophage Inflammatory Protein-1 Alpha (MIP1a), CCL3 (gene 6348)
The assay can be described thus: BSK_IMphg_MIP1a: BioMAP Diversity Plus: IMphg Assay for Macrophage Inflammatory Protein-1 Alpha (MIP1a) Biomarker Activity (AID 2284255). The settings on record: primary human endothelial cells with macrophages. Summed up: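 Co-culture of human venular endothelial cells and macrophages exposed to compounds for 24 h; MIP-1a measured by ELISA relative to DMSO. Cytotoxicity assessed in parallel cultures by sulforhodamine B total-protein staining at 560 nm.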

Read-out in assay [3]: Plasminogen activator inhibitor-1 (PAI1), SERPINE1 (gene 5054)
The assay can be described thus: BSK_MyoF_PAI1: BioMAP Diversity Plus: MyoF Assay for Plasminogen activator inhibitor-1 (PAI1) Biomarker Activity (AID 2284256).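 Further: PAI-1 read 24 h after compound addition.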 The settings on record: primary human lung fibroblasts. Summed up:
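MyoF lung fibroblasts, human primary; compound 24 h; PAI-1 ELISA; positive-direction fit vs DMSO baseline; parallel SRB total-protein staining for cytotoxicity.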

Read-out in a further assay: CD69, CD69 (gene 969)
The assay can be described thus: BSK_IMphg_CD69: BioMAP Diversity Plus: IMphg Assay for CD69 Biomarker Activity (AID 2284257). The settings on record: primary human endothelial cells with macrophages. The gist of the method:
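Human venular endothelial cells co-cultured with macrophages; CD69 quantified by ELISA 24 h after compound addition. Activity fitted in the positive direction relative to DMSO baseline; cytotoxicity tracked in parallel cultures via SRB total-protein staining.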

Read-out in assay [4]: Monocyte Chemoattractant Protein-1 (MCP1), CCL2 (gene 6347)
The assay can be described thus: BSK_BF4T_MCP1: BioMAP Diversity Plus: BF4T Assay for Monocyte Chemoattractant Protein-1 (MCP1) Biomarker Activity (AID 2284259). The settings on record: primary human bronchial epithelial cells with fibroblasts. The gist of the method:
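Co-culture of bronchial epithelial cells and dermal fibroblasts dosed with chemical; MCP-1 measured by ELISA 24 h later. Activity fitted in positive direction versus DMSO; cytotoxicity checked by SRB staining in parallel cultures.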

Read-out in assay [5]: Intercellular Adhesion Molecule 1 (ICAM1), ICAM1 (gene 3383)
Briefly: BSK_BF4T_ICAM1: BioMAP Diversity Plus: BF4T Assay for Intercellular Adhesion Molecule 1 (ICAM1) Biomarker Activity (AID 2284260). Conditions: primary human bronchial epithelial cells with fibroblasts. Summed up:
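Co-culture of human bronchial epithelial cells and dermal fibroblasts exposed 24 h to chemical; cell-surface ICAM-1 quantified by ELISA. Parallel SRB total-protein staining assessed cytotoxicity; activity fitted relative to DMSO.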

Read-out in assay [6]: Interleukin-8 (IL8), CXCL8 (gene 3576)
Briefly: BSK_MyoF_IL8: BioMAP Diversity Plus: MyoF Assay for Interleukin-8 (IL8) Biomarker Activity (AID 2284261). The settings on record: primary human lung fibroblasts. The gist of the method: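 Lung fibroblasts (human primary) → chemical exposure → 24 h → IL-8 measured by ELISA. Signal increase scored versus DMSO control.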

Read-out in another assay: CD90, THY1 (gene 7070)
The assay can be described thus: BSK_BF4T_CD90: BioMAP Diversity Plus: BF4T Assay for CD90 Biomarker Activity (AID 2284262). The settings on record: primary human bronchial epithelial cells with fibroblasts. Summed up:
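Co-culture of human bronchial epithelial cells and dermal fibroblasts, 24 h compound exposure. Cell-surface CD90 measured by ELISA relative to DMSO; parallel SRB total-protein staining for cytotoxicity.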

Read-out in assay [7]: Interleukin-8 (IL8), CXCL8 (gene 3576)
The assay can be described thus: BSK_BF4T_IL8: BioMAP Diversity Plus: BF4T Assay for Interleukin-8 (IL8) Biomarker Activity (AID 2284263). The settings on record: primary human bronchial epithelial cells with fibroblasts. Summed up:
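Human bronchial epithelial cells with dermal fibroblasts co-culture; IL-8 measured by ELISA 24 hours after dosing, fitted vs DMSO. Cytotoxicity tracked in parallel cultures by SRB total-protein staining.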

Read-out in the next assay: Decorin, DCN (gene 1634)
Briefly: BSK_MyoF_Decorin: BioMAP Diversity Plus: MyoF Assay for Decorin Biomarker Activity (AID 2284265). The settings on record: primary human lung fibroblasts. Summed up:
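ELISA readout of decorin, 24 h post-dosing; primary human lung fibroblast (MyoF) culture; gain-of-signal fit vs DMSO baseline.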

Read-out in another assay: KRT18 (gene 3875)
Briefly: BSK_BF4T_Keratin818: BioMAP Diversity Plus: BF4T Assay for Keratin 818 Biomarker Activity (AID 2284266). Conditions: primary human bronchial epithelial cells with fibroblasts. The gist of the method:
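Co-culture of human bronchial epithelial cells and dermal fibroblasts, chemical exposure 24 h. Keratin 8/18 measured by ELISA; positive-direction fit vs DMSO. SRB total protein run in parallel cultures for cytotoxicity.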

Assay [8] is described as follows: BSK_MyoF_SRB: Viability Assessment in the BioMAP Diversity Plus: MyoF Assay (AID 2284267).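 Further: total protein by SRB absorbance in parallel cultures as cytotoxicity measure.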 The settings on record: primary human lung fibroblasts. The gist of the method: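 Cytotoxicity in primary human lung fibroblasts is gauged by SRB total-protein staining 24 h after dosing, with DMSO as the negative control.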
Read-out in assay [9]: Matrix Metallopeptidase 1 (MMP1), MMP1 (gene 4312)
Briefly: BSK_MyoF_MMP1: BioMAP Diversity Plus: MyoF Assay for Matrix Metallopeptidase 1 (MMP1) Biomarker Activity (AID 2284268). The settings on record: primary human lung fibroblasts. Summed up:
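Cells: human lung fibroblasts. Exposure: 24 h chemical dosing. Detection: ELISA for MMP1. Analysis: upward fitting against DMSO negative control.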

Read-out in assay [10]: TIMP metallopeptidase inhibitor 1 (TIMP1), TIMP1 (gene 7076)
Briefly: BSK_MyoF_TIMP1: BioMAP Diversity Plus: MyoF Assay for TIMP metallopeptidase inhibitor 1 (TIMP1) Biomarker Activity (AID 2284269). Conditions: primary human lung fibroblasts. The gist of the method: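 Fibroblasts from human lung are dosed with chemical, cultured 24 h, and assayed for TIMP-1 by ELISA. Increases over the DMSO baseline are scored, with SRB total-protein staining run in parallel for cytotoxicity.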

Read-out in assay [11]: Matrix Metallopeptidase 1 (MMP1), MMP1 (gene 4312)
Briefly: BSK_BF4T_MMP1: BioMAP Diversity Plus: BF4T Assay for Matrix Metallopeptidase 1 (MMP1) Biomarker Activity (AID 2284270). Conditions: primary human bronchial epithelial cells with fibroblasts. The gist of the method:
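Co-culture of human bronchial epithelial cells and dermal fibroblasts; MMP-1 levels measured by ELISA 24 hours after chemical dosing, relative to DMSO. Cytotoxicity checked in parallel cultures by SRB total-protein staining.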

Read-out in assay [12]: Matrix Metallopeptidase 3 (MMP3), MMP3 (gene 4314)
Briefly: BSK_BF4T_MMP3: BioMAP Diversity Plus: BF4T Assay for Matrix Metallopeptidase 3 (MMP3) Biomarker Activity (AID 2284271). The settings on record: primary human bronchial epithelial cells with fibroblasts. Summed up: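 Co-culture of human bronchial epithelial cells and dermal fibroblasts dosed 24 h; MMP-3 measured by ELISA, positive-direction fit versus DMSO. Cytotoxicity tracked by SRB total-protein staining (560 nm) in parallel cultures.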

Read-out in assay [13]: Plasminogen Activator Inhibitor-1 (PAI1), SERPINE1 (gene 5054)
The assay can be described thus: BSK_BF4T_PAI1: BioMAP Diversity Plus: BF4T Assay for Plasminogen Activator Inhibitor-1 (PAI1) Biomarker Activity (AID 2284273). Conditions: primary human bronchial epithelial cells with fibroblasts. The gist of the method: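 Co-culture of human bronchial epithelial cells and dermal fibroblasts exposed to compound for 24 h. PAI-1 measured by ELISA; activity fitted in positive direction versus DMSO. Parallel SRB staining assessed overt cytotoxicity.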

A short description of assay [14]: BSK_BF4T_SRB: Viability Assessment in the BioMAP Diversity Plus: BF4T Assay (AID 2284274). Conditions: primary human bronchial epithelial cells with fibroblasts. The gist of the method: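 Co-culture of human bronchial epithelial cells and dermal fibroblasts (BioMAP BF4T) exposed 24 h. Total protein by sulforhodamine B staining (0.1% SRB after 10% TCA fixation, 560 nm) in parallel cultures; fitted vs DMSO.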

Read-out in assay [15]: urokinase Plasminogen Activator (uPA), PLAU (gene 5328)
The assay can be described thus: BSK_BF4T_uPA: BioMAP Diversity Plus: BF4T Assay for urokinase Plasminogen Activator (uPA) Biomarker Activity (AID 2284275). Conditions: primary human bronchial epithelial cells with fibroblasts. Summed up: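 Co-culture of human bronchial epithelial cells and dermal fibroblasts; uPA quantified by ELISA 24 hours after dosing, fitted relative to DMSO. Parallel SRB total-protein staining assessed overt cytotoxicity.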

Read-out in assay [16]: Matrix Metallopeptidase 9 (MMP9), MMP9 (gene 4318)
The assay can be described thus: BSK_BF4T_MMP9: BioMAP Diversity Plus: BF4T Assay for Matrix Metallopeptidase 9 (MMP9) Biomarker Activity (AID 2284276). The settings on record: primary human bronchial epithelial cells with fibroblasts. The gist of the method: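 Co-culture of human bronchial epithelial cells and dermal fibroblasts dosed for 24 h; MMP-9 quantified by ELISA and fitted upward versus DMSO. Cytotoxicity monitored in parallel cultures by SRB total-protein staining at the biomarker time point.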

“And” between values parts separate entries of the source, which are not always exact repeats. Equal values may be shown once. More than one record can exist for a structure, and the calls need not agree. The source made the active and inactive calls. How the source made its calls: active means hit-call score of the fitted dose curve at least 0.9, where 1 is the maximum; inactive means score below 0.9.

For `C[Si](C)(C)C(F)(F)C(F)(F)C(F)(F)F`, the outcome in assay [1] was “inactive”; in [2], “inactive”; in [3], “inactive”; with CD69, CD69 (gene 969), “inactive”; in [4] it was “inactive”; in assay [5], “inactive”. In addition, the outcome is “inactive” in assay [6]; “inactive” with CD90, THY1 (gene 7070); “inactive” in assay [7]; “inactive” with Decorin, DCN (gene 1634); “inactive” with KRT18 (gene 3875); “inactive” in assay [8]. Besides, the outcome in assay [9], in assay [10], in [11], in assay [12], in assay [13] and in assay [14] was inactive. Moreover, the outcome in [15] and in [16] was inactive.

Turning to `OCc1c[nH]c2ccccc12`, the outcome was “inactive” in assay [3]; “inactive” in [6]; “inactive” with Decorin, DCN (gene 1634); “inactive” in assay [8]; “inactive” in assay [10]. Besides, in assay [9], the half-maximal activity concentration (AC50) is 16.8 µM (active).

Consider `FC(F)=C(F)C(F)(F)C(F)(F)C(F)(F)C(F)(F)C(F)(F)C(F)(F)F`, for which the outcome in [1] is “inactive”; in assay [2] it was “inactive”; in [3], “inactive”; in the assay with CD69, CD69 (gene 969), “inactive”; in assay [4], “inactive”; in assay [5], “inactive”. Also, the outcome in assay [6] was “inactive”; with CD90, THY1 (gene 7070), “inactive”; in assay [7], “inactive”; with Decorin, DCN (gene 1634), “inactive”; in the assay with KRT18 (gene 3875) it was “inactive”; in [8] it was “inactive”. Also, the outcome in assay [9], in assay [10], in assay [11], in [12], in [13] and in [14] was inactive. Also, the result in assay [15] and in assay [16] was inactive.

`OC(O)(C(F)C(O)(O)C(F)(F)F)C(F)(F)F`: the outcome in assay [1] is “inactive”; in assay [3] it was “inactive”; in the assay with CD69, CD69 (gene 969), “inactive”; in assay [4] it was “inactive”; in assay [5], “inactive”; in assay [6] it was “inactive”. The outcome in the assay with CD90, THY1 (gene 7070) was “inactive”; in assay [7] it was “inactive”; in the assay with Decorin, DCN (gene 1634), “inactive”; with KRT18 (gene 3875), “inactive”; in [8] it was “inactive”; in assay [9], “inactive”. In addition, the result in assay [10], in assay [11], in [12], in assay [13], in assay [14] and in assay [15] was inactive. The outcome in assay [16] was inactive. Also, the AC50 in assay [2] is 5.44 µM (active) and 7.95 µM (active); in assay [10], 0.991 µM (active).
